HCMV antiviral: human cytomegalovirus inhibition; HFF cells, HCMV-luciferase reporter, 72 h; active compounds read low; activity change, negative = inhibition, % at 57.5 µM; 410,000 compounds, 4.5% hits; in the data active = activity change below about -60%; inconclusive = no clear call, values can overlap the other calls; inactive = above about -39%
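Compounds were evaluated in HFFs infected with an HCMV luciferase reporter virus (MOI 1 PFU/cell). Luciferase in lysates collected 72 h post infection served as the replication measure.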
Vaccinia Venus: inhibitors of vaccinia virus (Venus reporter). Vaccinia virus Venus reporter expression, fluorescence. Potency, µM (top dose mostly 36.5 µM), actives largely listed as inhibitors. 330,000 compounds, 0.46% hits. AID 720580; calls by dose curve; tested in A549 cells; note: nearly all actives have a fitted effect of over 30% in size
Vaccinia mCherry: inhibitors of vaccinia virus infection (mCherry reporter signal) | Vaccinia virus mCherry reporter infection, fluorescence | 310,000 compounds, 0.63% hits | Potency, µM (titrated, usually from 36.5 µM), hits mostly inhibitors; calls by dose curve; tested in A549 cells; note: nearly all actives have a fitted effect of over 35% in size
MARV entry inh: inhibitors of Marburg virus binding or cell entry. Potency, µM (highest dose often 37.8 µM), actives largely listed as inhibitors. AID 540276. 300,000 compounds, 1.8% hits. Marburg virus pseudotyped entry inhibition, cell reporter; calls by dose curve; tested in HEK293 cells
FMDV inh: antivirals against foot and mouth disease virus; 410,000 compounds, 1.2% hits; Potency, µM (series often up to 57.9 µM), most hits filed as inhibitors; FMDV antiviral cell-based qHTS; AID 1159524; calls by dose curve; tested in HEK293T cells; note: read-out not given here; nearly all actives have a fitted effect of over 45% in size
LASV entry inh: blocks Lassa virus binding to or entry into cells. 300,000 compounds, 1.2% hits. Lassa virus pseudotype entry inhibition, cell reporter. Potency, µM (top dose mostly 37.9 µM), most hits filed as inhibitors. AID 540256; calls by dose curve; tested in HEK293 cells; note: nearly all actives have a fitted effect of over 50% in size
Of the large screens only hits and unclear results are named; the others gave an inactive call; ! = not active in a repeat. Only some compounds are listed: those with a hit (about 6.5% of all), similar ones and a draw of the others.

CCOc1cc(C(=O)CSc2nnc(CNc3ccc(Cl)cc3)o2)ccc1NC(=O)CC	HCMV antiviral -87.2, Vaccinia Venus 12.6µM, Vaccinia mCherry inconclusive, MARV entry inh inconclusive, FMDV inh inconclusive, LASV entry inh inconclusive
CCn1c(C(=O)Nc2ccccc2C(=O)OC)cc2sc(Cl)cc21	none (no result: LASV entry inh)
Cc1ccc(-c2nnc(Nc3ccc(Cl)cc3)c3ccccc23)cc1S(=O)(=O)N1CCOCC1	LASV entry inh inconclusive (no result: MARV entry inh)
N#Cc1c2n(c3c(=S)nc[nH]c13)CCCCC2	HCMV antiviral -75 (no result: Vaccinia mCherry)
O=C(CSc1nnc2c(n1)[nH]c1ccc(F)cc12)NCc1ccc(F)cc1	none (no result: LASV entry inh)
O=C(Nc1nnc([C@@H]2C[C@H](O)[C@@H](CO)O2)s1)c1cccc(OC(F)(F)F)c1	HCMV antiviral -84 (no result: MARV entry inh, LASV entry inh)
C=CCn1c2ccccc2c2nnc(SCN3C(=O)c4ccccc4C3=O)nc21	none (no result: Vaccinia mCherry)
Cc1cccc(NC(=O)c2ccc3ccccc3n2)c1C	MARV entry inh inconclusive, LASV entry inh 10µM
COC(=O)c1ccc([C@H]2/C(=C(\O)c3ccc(OC)cc3)C(=O)C(=O)N2c2cc(C)on2)cc1	none (no result: HCMV antiviral, Vaccinia Venus, Vaccinia mCherry, FMDV inh, LASV entry inh)
COc1cccc(CNC(=O)c2c(OC)cc(=O)n3c2CCN(C(=O)c2ccc(C)cc2C)CC3)c1	none (no result: HCMV antiviral, MARV entry inh, LASV entry inh)
Cc1cc(C)c2c(CC(=O)NC3CCS(=O)(=O)C3)coc2c1 (stereo unspecified)	HCMV antiviral active (no result: Vaccinia Venus, Vaccinia mCherry, MARV entry inh, LASV entry inh)
Cn1c(=O)c2c(ncn2CC(=O)N/N=C/C(Br)=C/c2ccccc2)n(C)c1=O	HCMV antiviral inconclusive, FMDV inh inconclusive
C=C1N(S(=O)(=O)C(F)(F)F)CCC12CN(Cc1ccccc1)c1ccccc12 (stereo unspecified)	none (no result: Vaccinia Venus, Vaccinia mCherry, MARV entry inh, FMDV inh, LASV entry inh)
COc1ccc(N2CCN(c3ncnc4scc(-c5ccc(F)cc5)c34)CC2)cc1	MARV entry inh inconclusive, FMDV inh 28µM
COc1ccccc1CCNS(=O)(=O)c1ccc(N2CCCCS2(=O)=O)cc1	none (no result: MARV entry inh)
Oc1c(C(c2ccc(Cl)cc2Cl)N2CCN(Cc3ccccc3)CC2)sc2nc(-c3ccco3)nn12 (stereo unspecified)	none (no result: MARV entry inh)
CCOC(=O)C1(CCOc2ccccc2)CCN(Cc2ccc(O)c(OCC)c2)CC1	Vaccinia mCherry inconclusive, MARV entry inh 11.2µM, LASV entry inh inconclusive
COCCCn1c(SCC(=O)NCc2ccccc2)nc2c(sc3ccccc32)c1=O	none (no result: MARV entry inh)
CON(C)C(=O)/C=C/[C@H](CC1CCCC1)NC(=O)C(F)(F)F	none (no result: Vaccinia Venus, Vaccinia mCherry, MARV entry inh, FMDV inh, LASV entry inh)
CCCc1nc2ccccc2c(=O)n1CCc1ccccc1	MARV entry inh inconclusive, FMDV inh inconclusive, LASV entry inh 2.51µM
C[C@H]1O[C@@H](O[C@H]2[C@@H](O)C[C@H](O[C@H]3[C@@H](O)C[C@H](O[C@H]4CC[C@@]5(C)[C@H](CC[C@@H]6[C@@H]5C[C@@H](O)[C@]5(C)[C@@H](C7=CC(=O)OC7)CC[C@]65O)C4)O[C@@H]3C)O[C@@H]2C)C[C@H](O)[C@@H]1O	HCMV antiviral -99.7, Vaccinia Venus 0.282µM, Vaccinia mCherry inconclusive, MARV entry inh 0.13µM, FMDV inh inconclusive, LASV entry inh 0.146µM
Cc1cccc(C)c1Nc1c(-c2ccccn2)nc2c(C)cccn12	HCMV antiviral -68.8
NC(=S)NN=C1CCCCCCCCCC1	Vaccinia Venus inconclusive, Vaccinia mCherry inconclusive, FMDV inh inconclusive
Cc1cccc(NC(=O)c2cnn(-c3ccccc3)c2-n2cccc2)c1C	FMDV inh inconclusive
CCOC(=O)C1(CCc2ccccc2)CCN(Cc2ccc(O)cc2)CC1	FMDV inh inconclusive (no result: Vaccinia Venus, Vaccinia mCherry, MARV entry inh, LASV entry inh)
CCN1C(=O)C[C@H](N2CCN(c3ccc(OC)cc3)CC2)C1=O	none (no result: HCMV antiviral, Vaccinia Venus, Vaccinia mCherry, FMDV inh, LASV entry inh)
N#CC1=C(N)OC(c2ccccc2)=C(C#N)C1c1ccc2c(c1)OCO2 (stereo unspecified)	none (no result: Vaccinia Venus, Vaccinia mCherry)
C=CCn1cccc(/C=C/C(=O)c2ccc(C(C)(C)C)cc2)c1=S	Vaccinia Venus inconclusive, Vaccinia mCherry inconclusive, MARV entry inh inconclusive, FMDV inh 25µM, LASV entry inh 16µM
COc1cccc(C(=O)C2CCCN(Cc3ccccn3)C2)c1 (stereo unspecified)	none
COc1cc(/C=C(/C#N)c2ccc(F)cc2)ccc1Oc1ccc([N+](=O)[O-])cn1	HCMV antiviral -61.1, MARV entry inh inconclusive, FMDV inh inconclusive, LASV entry inh inconclusive
CC(=O)Nc1ccc(Nc2ccc(S(=O)(=O)C(F)(F)F)cc2[N+](=O)[O-])cc1	HCMV antiviral -97
COc1ccc(-c2nc(CSCC(=O)N3CCN(c4cc(Cl)ccc4C)CC3)c(C)o2)cc1	HCMV antiviral -80.3, Vaccinia Venus inconclusive, Vaccinia mCherry inconclusive, MARV entry inh inconclusive, FMDV inh inconclusive
Cc1ccc(CNC(=O)C2CCN(S(=O)(=O)c3ccc4c(c3)CC(C)N4C(=O)C3CC3)CC2)cc1 (stereo unspecified)	none (no result: MARV entry inh, LASV entry inh)
O=C1NC2(CCCCC2)N=C1c1ccc(F)cc1	HCMV antiviral -74
CC(=O)Nc1ccc(S(=O)(=O)NC2=NCN(C(C)C)CN2)cc1	none
Cc1ccc2oc(C(=O)Nc3ccc(S(=O)(=O)Nc4nc(C)cc(C)n4)cc3)cc(=O)c2c1	none
Cn1c(-c2ccsc2)cc2c(Nc3ccc(Oc4ccccc4)cc3)nccc21	HCMV antiviral -89 (no result: Vaccinia Venus, Vaccinia mCherry, MARV entry inh, FMDV inh, LASV entry inh)
CC1(C)CC(=O)C=C(N2CCN(C3=CC(=O)CC(C)(C)C3)CC2)C1	none (no result: HCMV antiviral, Vaccinia Venus, Vaccinia mCherry, FMDV inh, LASV entry inh)
COc1ccccc1CC(=O)Nc1ccc([N+](=O)[O-])cc1O	HCMV antiviral inconclusive, Vaccinia mCherry inconclusive, MARV entry inh inconclusive, FMDV inh inconclusive, LASV entry inh 6.31µM
CSC1=C(C#N)[C@H](C)CC(=O)N1	none (no result: HCMV antiviral, Vaccinia Venus, Vaccinia mCherry, FMDV inh, LASV entry inh)
Cc1c(C(=O)Nc2cccc(C(F)(F)F)c2)oc2ccc(S(=O)(=O)N3CCC4(CC3)OCCO4)cc12	FMDV inh 15.8µM (no result: MARV entry inh)
Nc1c(C(=O)Nc2ccc(Cl)cc2F)sc2nc(-c3cccs3)ccc12	MARV entry inh inconclusive
C=CCc1cccc(/C=N/NC(=O)CNc2ccccc2)c1O	HCMV antiviral -99, Vaccinia Venus inconclusive, MARV entry inh inconclusive, LASV entry inh inconclusive (no result: Vaccinia mCherry)
FC(F)(F)c1ccc(N2CCN(c3cc(-c4ccccc4)nc4ncnn34)CC2)nc1	HCMV antiviral -97.8, MARV entry inh inconclusive, LASV entry inh inconclusive (no result: FMDV inh)
Cc1cc(/C=C2\SC(=S)N(C)C2=O)c(C)n1-c1ccccc1O	Vaccinia mCherry inconclusive, MARV entry inh inconclusive, FMDV inh inconclusive, LASV entry inh inconclusive
CCC(=O)N1CCc2cc(S(=O)(=O)NC(Cc3ccccc3)C(=O)Nc3ccc(Cl)cc3)ccc21 (stereo unspecified)	none
CCOc1ccc(NCc2cccn2-c2nnc(N3CCC(C(=O)NCc4cccc(OC)c4)CC3)s2)cc1	HCMV antiviral -84, FMDV inh inconclusive (no result: LASV entry inh)
CCn1cc(/C=C(\NC(=O)c2cc(OC)c(OC)c(OC)c2)C(=O)NCCCn2ccnc2)c2ccccc21	HCMV antiviral -104, MARV entry inh inconclusive
COc1ccccc1C(=O)Nc1nnc(-c2ccco2)s1	MARV entry inh inconclusive (no result: FMDV inh)
COC(=O)N1C(=O)[C@](Cc2ccccc2)(c2ccccc2)N1C(=O)OC	Vaccinia Venus 10µM, Vaccinia mCherry 13µM, FMDV inh inconclusive (no result: MARV entry inh, LASV entry inh)
